Screening data deposited in PubChem BioAssay by National Center for Advancing Translational Sciences (NCATS).
A selection: hits, their analogues and other compounds. The true share with any hit is near 5.3%.
HP1b binding inh – HP1-beta chromodomain-methylated histone interaction inhibition. Potency, µM (doses to about 114 µM), inactives show at the highest dose activity change, negative = inhibition, usual class: inhibitors. AlphaScreen HP1-beta / biotin-H3K9me3 peptide binding. hit rate 0.56% among 390,000. P83916; note: potency is the fitted concentration of half-maximal effect; nearly all actives have a fitted effect of over 70% in size
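HP1-beta protein (50 nM final) preincubated 30 min at room temperature with biotinylated H3(1-18)K9me3 peptide (50 nM) in PBS pH 7.4, 0.01% Tween-20, then compound added for 30 min. AlphaScreen streptavidin donor/nickel chelate acceptor beads (10 ug/mL final), 30 min dark, luminescence read.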
BAZ2B block – blocks human BAZ2B | Q9UIF8 | AlphaScreen BAZ2B-H3K14Ac peptide displacement | Potency, µM (series often up to 114 µM), for the others: top-dose activity change, negative = inhibition, most hits filed as inhibitors | hit rate 4.4% among 360,000 | AID 504333; note: potency is the fitted concentration of half-maximal effect; % is set by controls: 0 for no effect and ±100 for the full control effect; nearly all actives have a fitted effect of over 60% in size
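BAZ2B (50 nM) with biotin-H3(5-23)K14Ac peptide (50 nM) in PBS pH 7.4, 0.01% Tween-20, preformed 30 min, then compound 30 min at room temperature; top concentration 110uM. AlphaScreen streptavidin donor/nickel chelate acceptor beads (10 ug/mL final), 20 min dark, signal read.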
Six1-Eya2 inh – inhibitors of human Six1/Eya2 interaction; Q15475+O00167; hit rate 0.56% among 360,000; AlphaScreen GST-Six1/His-Eya2 binding, biochemical; active compounds read low; activity change, % (test concentration not listed); in the data active = activity change below about -65%; inconclusive = mostly about -30% to -63%; note: % is set by controls: 0 for no effect and ±100 for the full control effect
Target sequence (O00167 whole entry, looked up): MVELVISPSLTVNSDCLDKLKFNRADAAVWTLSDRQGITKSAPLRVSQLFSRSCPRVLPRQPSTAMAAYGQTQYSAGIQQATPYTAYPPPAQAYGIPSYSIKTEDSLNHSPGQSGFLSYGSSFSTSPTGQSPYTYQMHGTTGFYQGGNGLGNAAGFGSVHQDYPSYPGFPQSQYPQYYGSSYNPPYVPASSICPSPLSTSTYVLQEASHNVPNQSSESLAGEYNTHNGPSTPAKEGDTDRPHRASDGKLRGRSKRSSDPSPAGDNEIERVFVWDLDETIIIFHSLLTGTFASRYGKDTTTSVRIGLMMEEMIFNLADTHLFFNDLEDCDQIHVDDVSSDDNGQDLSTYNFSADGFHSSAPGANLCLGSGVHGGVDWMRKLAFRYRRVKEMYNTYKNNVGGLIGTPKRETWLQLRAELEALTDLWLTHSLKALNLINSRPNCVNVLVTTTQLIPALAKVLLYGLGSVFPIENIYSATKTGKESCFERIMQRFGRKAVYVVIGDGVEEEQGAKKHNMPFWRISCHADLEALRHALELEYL
Target sequence (Q15475 whole entry, looked up): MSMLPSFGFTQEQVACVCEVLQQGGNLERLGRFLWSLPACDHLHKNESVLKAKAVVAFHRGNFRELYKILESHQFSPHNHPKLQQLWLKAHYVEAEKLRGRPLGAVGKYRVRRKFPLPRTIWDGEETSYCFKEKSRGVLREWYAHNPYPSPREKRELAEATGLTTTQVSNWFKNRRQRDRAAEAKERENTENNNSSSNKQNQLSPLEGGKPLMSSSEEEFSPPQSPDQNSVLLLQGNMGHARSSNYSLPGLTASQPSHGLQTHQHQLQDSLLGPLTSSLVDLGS
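Homogeneous AlphaScreen proximity assay pairing GST-Six1 with His-tagged Eya2 (added as 5X mix: 250 nM and 500 nM) in 50 mM Tris pH 8.0, 300 mM NaCl, 1 mM TCEP. Glutathione donor and nickel acceptor beads; 1 h, 37 °C, dark.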
TDP1 inh – blocks human tyrosyl-DNA phosphodiesterase 1. recombinant TDP1, AlphaScreen DNA substrate cleavage. AID 485290. hit rate 0.28% among 350,000. Potency, µM (top dose mostly 130 µM), for inactives: at the highest dose activity change, negative = inhibition, hits mostly inhibitors; note: potency is the fitted concentration of half-maximal effect; % is set by controls: 0 for no effect and ±100 for the full control effect; nearly all actives have a fitted effect of over 40% in size
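Enzyme-compound mixtures sat 15 min at room temperature, followed by a 5 min reaction with 15 nM final substrate and 10 min with AlphaScreen beads. Recombinant human Tdp1 was used at 1 nM final.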
JMJD2A Tudor – JMJD2A Tudor domain (human) inhibition; AID 504339; AlphaScreen JMJD2A-Tudor / H3K4me3 peptide binding; hit rate 4.4% among 390,000; Potency, µM (series often up to 114 µM), for the others: at the top dose activity change, negative = inhibition, most hits filed as inhibitors; note: potency is the fitted concentration of half-maximal effect; % is set by controls: 0 for no effect and ±100 for the full control effect; nearly all actives have a fitted effect of over 50% in size
CtBP-E1A inh – CtBP/E1A binding inhibition. activity change, % (no concentration beside the values). AlphaScreen GST-E1A/His-CtBP binding, 1536-well; active compounds read low. hit rate 0.49% among 340,000. AID 651724; in the data active = activity change below about -65%; inconclusive = mostly about -30% to -63%; note: % is set by controls: 0 for no effect and ±100 for the full control effect
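Steps: dispense buffer (Tris pH 8.0, NaCl 300 mM, TCEP 1 mM, BSA, Tween 20); add 5X protein mix (GST-E1A, His-CtBP, 125 nM each); pin 23 nL compound; 2 h at 37 °C, dark; add 5X beads (50 ug/mL); 1 h; read.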
* marks the source's active call; other numbers are inactive results; ? = inconclusive; . = not tested or not shown; ! = not confirmed by another sample; [ ] = remark or other dose. Unless noted, calls come from the whole dose curve; as a rule, active = well fitted inhibition curve with a large enough effect; inconclusive = small, poorly fitted or top-dose-only effect; inactive = no such curve, though single readings can be large or run the other way.

SMILES	HP1b binding inh	BAZ2B block	Six1-Eya2 inh	TDP1 inh	JMJD2A Tudor	CtBP-E1A inh
Cc1ccc(-n2c(-c3cn(C)nc3C)n[nH]c2=S)cc1	.	-20.2%	.	-3.7%	.	.
N#Cc1ccc(NS(=O)(=O)c2ccc3c(c2)CCC(=O)N3)cc1	.	.	.	0.8%	79.4µM*	.
CCc1cccc(NC(=O)C(Cc2ccccc2)NS(=O)(=O)c2ccc3c(c2)oc(=O)n3C)c1 (stereo unspecified)	68.4%	9.7%	.	3.5%	1.0%	.
CN(C)CC(C)(C)CNS(=O)(=O)c1ccc(Cl)c(Cl)c1	-11.0%	?	5.3	2.5%	17.8µM*!	-1.3
COc1cc(C2C(C(C)=O)=C(C)Nc3ncnn32)ccc1O (stereo unspecified)	27.8%	1.7%	6.2	2.0%	-1.2%	-0.4
COc1ccc(NC(=O)CCc2c(C)nn(-c3ccc(N4CCCC4)nn3)c2C)cc1Cl	37.3%	-29.7%	.	5.8%	?	.
Clc1cccc(-n2ncc3c(NCCCn4ccnc4)ncnc32)c1	27.3%	28.2µM*	.	10.4%	?	.
CCC1CCCCN1S(=O)(=O)c1ccc(NC(=O)CSc2ncccc2C(=O)O)cc1 (stereo unspecified)	2.2%	0.6%	-83.5*	2.1%	-17.7%	5.4
COc1ccc(OC)c(C2C(C(=O)Nc3ccccc3OC)=C(C)Nc3c(C(=O)Nc4ccc(F)cc4)cnn32)c1 (stereo unspecified)	22.7%	-1.7%[57.1 µM]	.	7.4%	-23.0%	.
CCOc1ccc2c(c1)C(C)=CC(C)(C)N2	-7.1%	50.1µM*	0.8	7.0%	?	2.3
CCN(CC)c1ccc(NC(=O)CN2CCN(c3ccc(F)cc3)CC2)cc1	-16.9%	?	?	10.5%	?	?
Brc1ccc2c(c1)C(c1ccc(N3CCOCC3)cc1)=NNC(c1cccs1)=N2	-33.4%	?	-17.3	5.3%	-35.7%	-11.2
Clc1cccc(-c2ccc(CNCCSc3nnnn3-c3ccccc3)o2)c1	49.0%	?	.	4.7%	26.8%	.
COC(=O)c1ccc(CCc2cc(O)c(Br)cc2O)cc1	?	.	-19.4	.	2.82µM*	-3.0
Cc1c(CN(C)C)c2c(n1C)C(=O)c1ccc(Br)cc1-2	-4.0%	?	-28.8	6.1%	?	6.1
COc1cccc(-n2c(Cn3nc(C(F)(F)F)cc3C)n[nH]c2=S)c1	34.1%	-16.0%	3.3	5.1%	56.2µM*	5.1
Cc1ccc(C)n1Cc1ccc(C(=O)O)cc1	?	15.8µM*	-71.4*	3.55µM*	0.794µM*	4.0
CCN(C(=O)CSc1ncc2c(n1)-c1cc(Cl)ccc1N(Cc1ccccc1)S2(=O)=O)c1cccc(C)c1	6.6%	2.9%	.	2.6%	-12.7%	.
CCOc1ccc(NC(=O)Cn2c(=O)cc(C)c3c(C)nn(-c4ccc(CC)cc4)c32)cc1	69.5%	2.9%	.	3.2%	-28.3%	.
CC1=C/C(=C(/c2cc(C)c(O)c(Br)c2)c2ccccc2S(=O)(=O)O)C=C(Br)C1=O	31.6µM*	17.8µM*	-72.8*	.	?	-69.2*
Cc1nnc(NC(=O)C2CCN(S(=O)(=O)c3ccc(F)c(Cl)c3)CC2)o1	34.3%	31.6µM*	?	-6.0%	3.55µM*	-15.2
C#CCOCCOCCOCCNc1nc(N2CCN(C(=O)[C@H](CCC(=O)O)n3cc(C(N)Cc4ccc(O)cc4)nn3)CC2)nc(N2CCN(C(=O)[C@H](Cc3cc4ccccc4[nH]3)n3cc(C(N)[C@H](C)CC)nn3)CC2)n1 (stereo partly specified)	14.5%	50.1µM*	-18.6	6.4%	44.7µM*	-15.3
N#Cc1cccc(NS(=O)(=O)c2ccc3c(c2)CCC(=O)N3)c1	.	.	.	1.5%	-4.3%	.
CC1(C)Cc2c(C#N)c(N3CCN(C(=O)c4ccccc4Cl)CC3)nc(-c3ccco3)c2CS1	-13.5%	39.8µM*	-14.0	1.0%	?	9.8
CCOc1ccccc1N1CCN(Cc2cccc(OC)c2O)CC1	13.9%	-10.9%	-3.9	8.7%	-23.1%	-9.8
SMILES	HP1b binding inh	BAZ2B block	Six1-Eya2 inh	TDP1 inh	JMJD2A Tudor	CtBP-E1A inh
CN(CC(=O)Nc1ccc(Cl)c(Cl)c1)C1CCCCC1	?	-28.1%	1.7	2.3%	22.4µM*	20.1
CC(C)c1ccc(C2CC(=O)N3CN(Cc4ccco4)CSC3=C2C#N)cc1 (stereo unspecified)	?	50.1µM*	-3.0	1.0%	39.8µM*	-3.5
COc1ccccc1NC(=O)C1=C(C)Nc2nc(-c3ccco3)nn2C1c1ccccc1F (stereo unspecified)	16.8%	-27.2%	.	.	-18.3%	.
O=[N+]([O-])c1ccccc1S(=O)(=O)N1CCN(Cc2ccccc2)CC1	4.1%	?	-5.1	.	?	.
Cc1cc(C(=O)NNC(=S)NC(=O)/C=C/c2ccccc2Cl)n[nH]1	-17.1%	22.4µM*	-90.8*	10.5%	50.1µM*	-98.9*
COc1ccccc1C(=O)Nc1nc(N)n(-c2ccccc2)n1	33.1%	?	-4.4	0.0%	4.4%	-0.4
Cc1nc(N2CCC(C)CC2)c2oc3ccccc3c2n1	48.3%	-4.9%	6.8	8.8%	1.0%	4.5
CC(=O)Nc1ccc2c(c1)Cc1cc(N3C(=O)C=CC3=O)ccc1-2	?	.	5.9	.	7.08µM*	-18.0
O=C(Nc1ccc2nc(SCC(=O)N3CCOCC3)sc2c1)c1ccc(F)cc1	32.1%	-11.1%	.	-4.7%	-11.9%	.
COc1ccc2c(-c3ccccc3)cc(N3CCOCC3)nc2c1	25.1µM*	25.1µM*	37.7	.	1.26µM*	15.3
COc1ccc(C2/C(=C(/O)c3ccc(F)cc3)C(=O)C(=O)N2c2ccccn2)cc1OC (stereo unspecified)	22.9%	-1.9%	6.8	.	17.8µM*	4.3
Sc1oc(-c2ccccc2)cc1C=Nc1ccccc1	?	20µM*	-71.2*	12.3%	20µM*	-72.7*
CC1(C)Nc2ccc(O)cc2-c2c1ssc2=S	50.1µM*	44.7µM*	?	9.8%	39.8µM*	-14.8
CCOc1ccc(-c2nc(CSCC(=O)N3CCN(c4ccc(F)cc4)CC3)c(C)o2)cc1	22.7%	-9.1%	.	2.8%	-29.2%	.
Cc1cc(NC(=O)C(C)C)ncc1NC(=O)c1ccccn1	-7.5%	50.1µM*	-0.8	0.0%	-15.1%	10.1
Cc1cccc(C)c1Nc1c(-c2cccs2)nc2ncccn12	-7.0%	?	.	-4.3%[12.3 µM]	-10.3%	.
O=C(CN1C(=O)c2ccccc2Sc2ccc(C(=O)N3CCOCC3)cc21)Nc1ccc(Cl)cc1F	33.2%	10.9%	.	-4.7%	1.3%	.
CC(C)OCCCn1c(=S)[nH]c2ncccc2c1=O	-6.4%	-7.0%	3.6	2.0%	?	3.3
CC(=O)Nc1ccc(NC(=O)c2cc3c(=O)n(Cc4cccnc4)ccc3nc2C)cc1	-5.9%	-14.5%	.	5.8%	-16.7%	.
Cc1cc(NC(=O)CN2CCC(C)CC2)no1	?	.	6.6	-2.7%	5.01µM*	.
CCOC(=O)/C(=N/Nc1ccccc1)c1csc(Nc2ccccc2)n1	-18.0%	?	-14.0	9.6%	?	-6.6
CC(=O)c1ccc(NC(=O)CSc2nccn2C2CCCC2)cc1	16.8%	?	.	1.5%	-16.3%	.
